Experimental data: the supplement of paper PMC9023506
Structures can show the parent of a compound that is named as a salt.

Tested on: Danio rerio larvae (5 dpf)
Assay: optomotor response to red moving lines, difference vs DMSO (percentage points (treated minus DMSO)); higher = more of the behaviour than the DMSO vehicle control
Settings: 10 µM; exposure time: 3 h pre-incubation + 3 h imaging
Protocol: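 5-dpf wild-type zebrafish larvae were imaged in 96-well plates. They were treated with 190 Tocris FDA-approved drugs at 10 µM (1 µl/ml DMSO) for 3 h before and 3 h during imaging at 28.5 °C, 48 larvae per drug. Automated image analysis gave % time moving and optomotor responses. Values are drug group mean minus DMSO vehicle mean (n=844), in percentage points, for 10 behaviours.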

Row | Structure (SMILES) | optomotor response to red moving lines
1 | COc1cc(N)c(Cl)cc1C(=O)NC1CCN(CCCOc2ccc(F)cc2)CC1OC (stereo not given) [Cisapride] | -3.64
2 | Nc1nc2c(ncn2COCCO)c(=O)[nH]1 [Acyclovir] | 1.94
3 | OC(c1cc(C(F)(F)F)nc2c(C(F)(F)F)cccc12)C1CCCCN1 (stereo not given) [Mefloquine hydrochloride] | 8.36
4 | CC(C)C(=O)OCC(=O)[C@@]12O[C@H](C3CCCCC3)O[C@@H]1C[C@H]1[C@@H]3CCC4=CC(=O)C=C[C@]4(C)[C@H]3[C@@H](O)C[C@@]12C [Ciclesonide] | -8.97
5 | CN(CCOc1ccc(NS(C)(=O)=O)cc1)CCc1ccc(NS(C)(=O)=O)cc1 [Dofetilide] | -14.2
6 | C=C1[C@H](CO)[C@@H](O)C[C@@H]1n1cnc2c(=O)[nH]c(N)nc21 [Entecavir] | 1.68
7 | CN(C)C(=N)NC(=N)N [Metformin hydrochloride] | 17.8
8 | CC(=O)Nc1ccc(O)cc1 [Acetaminophen] | -2.99
9 | OCCN(CCO)c1nc(N2CCCCC2)c2nc(N(CCO)CCO)nc(N3CCCCC3)c2n1 [Dipyridamole] | -6.85
10 | CC[C@H](C)C(=O)O[C@H]1C[C@@H](C)C=C2C=C[C@H](C)[C@H](CC[C@@H]3C[C@@H](O)CC(=O)O3)[C@H]21 [Lovastatin] | -6.33
11 | CCCN(CCC)S(=O)(=O)c1ccc(C(=O)O)cc1 [Probenecid] | -2.21
12 | COCCCOc1cc(C[C@@H](C[C@H](N)[C@@H](O)C[C@H](C(=O)NCC(C)(C)C(N)=O)C(C)C)C(C)C)ccc1OC [Aliskiren hemifumarate] | 0.559
13 | CN1CC2c3ccccc3Oc3ccc(Cl)cc3C2C1 (stereo not given) [Asenapine maleate] | -5.48
14 | C/C(O)=C(\C#N)C(=O)Nc1ccc(C(F)(F)F)cc1 [Teriflunomide] | -3.45
15 | COc1ccc([C@@H]2Sc3ccccc3N(CCN(C)C)C(=O)[C@@H]2OC(C)=O)cc1 [Diltiazem hydrochloride] | -1.99
16 | CNS(=O)(=O)Cc1ccc2[nH]cc(CCN(C)C)c2c1 [Sumatriptan succinate] | -6.18
17 | NS(=O)(=O)c1cc(C(=O)O)c(NCc2ccco2)cc1Cl [Furosemide] | 4.84
18 | Cc1ccc(-c2cc(C(F)(F)F)nn2-c2ccc(S(N)(=O)=O)cc2)cc1 [Celecoxib] | -3.89
19 | CNCc1ccc(-c2[nH]c3cc(F)cc4c3c2CCNC4=O)cc1 [Rucaparib camsylate] | 2.5
20 | CCc1ccc(CCOc2ccc(CC3SC(=O)NC3=O)cc2)nc1 (stereo not given) [Pioglitazone hydrochloride] | -7.97

Row | Structure (SMILES) | optomotor response to red moving lines
21 | CCOC(=O)[C@H](CCc1ccccc1)N[C@@H](C)C(=O)N1[C@H](C(=O)O)C[C@@H]2CCC[C@@H]21 [Ramipril] | -1.65
22 | CCCCCOC(=O)Nc1nc(=O)n([C@@H]2O[C@H](C)[C@@H](O)[C@H]2O)cc1F [Capecitabine] | 4.71
23 | CN1CCC[C@@H]1CCO[C@](C)(c1ccccc1)c1ccc(Cl)cc1 [Clemastine fumarate] | 16.7
24 | N#Cc1ccc2[nH]cc(CCCCN3CCN(c4ccc5oc(C(N)=O)cc5c4)CC3)c2c1 [Vilazodone hydrochloride] | 12.8
25 | Nc1cccc2c1CN(C1CCC(=O)NC1=O)C2=O (stereo not given) [Lenalidomide] | 6.24
26 | COc1c(C)c2c(c(O)c1C/C=C(\C)CCC(=O)O)C(=O)OC2 [Mycophenolic acid] | -3.36
27 | C[C@@H]1C[C@H]2[C@@H]3CCC4=CC(=O)C=C[C@]4(C)[C@@]3(F)[C@@H](O)C[C@]2(C)[C@@]1(O)C(=O)CO [Dexamethasone] | -2.54
28 | CN(C)CCc1c[nH]c2ccc(C[C@H]3COC(=O)N3)cc12 [Zolmitriptan] | 2.8
29 | Clc1ccc(COC(Cn2ccnc2)c2ccc(Cl)cc2Cl)c(Cl)c1 (stereo not given) [Miconazole nitrate] | -8.36
30 | CCN(CC)CCNC(=O)c1c(C)[nH]c(/C=C2\C(=O)Nc3ccc(F)cc32)c1C [Sunitinib malate] | -0.697
31 | CC(=O)O[C@]1(C(C)=O)CC[C@H]2[C@@H]3C=C(C)C4=CC(=O)CC[C@]4(C)[C@H]3CC[C@@]21C [Megestrol Acetate] | 3.71
32 | CC(C)[C@H]1CC[C@H](C(=O)N[C@H](Cc2ccccc2)C(=O)O)CC1 [Nateglinide] | 12.8
33 | Cc1ccsc1C(=CCCN1CCC[C@@H](C(=O)O)C1)c1sccc1C [Tiagabine hydrochloride] | 20.4
34 | CC(=O)S[C@@H]1CC2=CC(=O)CC[C@]2(C)[C@H]2CC[C@@]3(C)[C@@H](CC[C@@]34CCC(=O)O4)[C@H]12 [Spironolactone] | 11.7
35 | Cc1cccc(CN2CCN(C(c3ccccc3)c3ccc(Cl)cc3)CC2)c1 (stereo not given) [Meclizine dihydrochloride] | -10.1
36 | CCN(Cc1ccncc1)C(=O)C(CO)c1ccccc1 (stereo not given) [Tropicamide] | 1.4
37 | CCCCCCCCc1ccc(CCC(N)(CO)CO)cc1 | 2.93
38 | O=C1CCc2cc(OCCCCc3nnnn3C3CCCCC3)ccc2N1 [Cilostazol] | -8.76
39 | CC(C)N(CCCCOCC(=O)NS(C)(=O)=O)c1cnc(-c2ccccc2)c(-c2ccccc2)n1 [Selexipag] | -8.23
40 | Nc1ncn([C@H]2C[C@H](O)[C@@H](CO)O2)c(=O)n1 [Decitabine] | -3.68
